# VCAM1 pot: potentiators of TNFa-induced VCAM1 expression, primary screen, imaging, HUVEC, TNFa stimulus, immunofluorescence | HUVEC TNFa-stimulated VCAM-1 immunofluorescence, high-content imaging; scaled per plate to unstimulated/TNFa-only wells | activation, % at 2 µM | 93,000 compounds, 0.19% hits;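 active = activation above the screen mean plus 3 SD, with well images confirming the hit on visual review, cut at about 28% in these data, passing the limit was not always enough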;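 also: signal is the number of cytoplasmic VCAM-1 stained grains per positive cell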
# VCAM1 pot conf: potentiators of TNFa-induced VCAM1 expression, confirmation, imaging, HUVEC, triplicate retest; activation, % at 2 µM; shares compounds with VCAM1 pot; 230 tested, under 10 active; HUVEC TNFa-stimulated VCAM-1 immunofluorescence imaging; AID 1034, 2008;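 active = activation above 30% in triplicate retests at 2 µM, then confirmed by visual review of the well images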;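 also: scaled per plate between unstimulated and TNFa-stimulated DMSO control wells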
# The depositor's hits bear a star. Shown is part of a subset that was picked to be rich in hits.
SMILES,VCAM1 pot,others
C=CCn1c(O)c(C(C)=NCc2cc(OC)cc(OC)c2)c(=O)[nH]c1=O,-6.9,
CCCCC(=O)C1C(=O)NC(=O)NC1=O,5.4,
COc1ccc(Cl)cc1NC1=NCC(C)S1 (stereo unspecified),-0.2,
Cc1cc(C=O)c(C)n1CC1CCCO1 (stereo unspecified),2.3,
COC(=O)c1cc2c(s1)=NC=NP=2(N1CCOCC1)N1CCOCC1,-7.9,
CC1CN=C(Nc2ccc(N(C)C)cc2)S1 (stereo unspecified),9.9,
CCCC(C)C1(CC)C(=O)NC(=Nc2ccccc2OC)NC1=O (stereo unspecified),-0.7,
CCOC(=O)c1[nH]c(C)c(C(=O)N2CCC3(CC2)OCCO3)c1C,116.7*,VCAM1 pot conf=-9.3
Cc1cc(C)c(NC2=NCCCS2)c(C)c1,13.5,
CS(=O)(=O)N1CCCC(C(=O)N2CCC3(CC2)OCCO3)C1 (stereo unspecified),-0.7,
O=C(Nc1ccccc1OC(=O)N1CCOCC1)N1CCOCC1,-36.8,
O=C1CN(C(=O)CN2CCCCC2)C(c2ccccc2)c2cc(Br)ccc2N1 (stereo unspecified),-45.7,
CC1CCC(NCC(O)c2ccccc2)CC1 (stereo unspecified),15.9,
CC(Cc1ccccc1)NC(=O)NC(C)Cc1ccccc1 (stereo unspecified),33.1*,VCAM1 pot conf=-16.4
CCC12CN3CCN(CC(C3)/C1=N\O)C2,8.1,
C/C(Cl)=C/CC1(CN2CCCC2=O)C(=O)NC(=O)NC1=O,106.0*,VCAM1 pot conf=-14.9
Cc1occc1C(=O)N1CCC2(CC1)OCCO2,-4.7,
COc1ccc(/C=C2\C(=N\O)C3CCN2CC3)cc1,12.1,
Cc1ccc(-c2nc3ccccc3c(=O)n2-c2nccs2)cc1,55.9*,VCAM1 pot conf=-17.4
CCOP(=S)(OCC)c1ccc(N(C)C)cc1,10.0,
